Laboratory results as given in the antibiotic and cytotoxicity screens of Wong et al. (2023).
Screen size: about 39,000 compounds; about 3,300 (8.5%) were called active. For the sample, actives were picked, then their nearest neighbours and some compounds at random.

Tested on: HepG2
Assay: cytotoxicity call (relative viability < 0.9)
Conditions: 10 µM

With `COc1cccc(-c2ccc3c(c2)O[C@@H](CN(C)C(=O)C2CC2)[C@@H](C)CN([C@@H](C)CO)S3(=O)=O)c1` as the molecule, how does the cytotoxicity call read?
The cytotoxicity call was “inactive”.

Which cytotoxicity call does the source give for `Cc1ccc(S(=O)(=O)Nc2ccc3c(c2)C(=O)N([C@H](C)CO)C[C@@H](C)[C@H](CN(C)C(=O)Nc2ccc(F)cc2)OCCCC[C@H](C)O3)cc1` here?
Its cytotoxicity call is “active”.

How did the cytotoxicity call turn out when `C[C@@H]1CCCCO[C@H](CN(C)C(=O)Nc2ccc(F)cc2)[C@@H](C)CN([C@@H](C)CO)C(=O)c2cc(NS(=O)(=O)c3ccc(Cl)cc3)ccc2O1` was run?
Its cytotoxicity call is “active”.

With `CN(C)c1ccc(O)c2c1C[C@H]1C[C@H]3[C@H](N(C)C)C(=O)C(C(N)=O)=C(O)[C@@]3(O)C(=O)[C@H]1C2=O` as the molecule, how does the cytotoxicity call read?
The cytotoxicity call was “inactive”.

`O=S(=O)(NCCCCN(C/C=C/c1ccccc1)C/C=C/c1ccccc1)c1cccc2cnccc12` was tested. Which cytotoxicity call did it give?
Its cytotoxicity call is “inactive”.

How did the cytotoxicity call turn out when `C[C@@H]1CN([C@H](C)CO)C(=O)c2cc(NC(=O)Nc3ccc(F)cc3)ccc2O[C@@H]1CN(C)S(C)(=O)=O` was run?
Its cytotoxicity call is “inactive”.

`C[C@@H]1CN([C@@H](C)CO)C(=O)c2cc(NC(=O)CCC(F)(F)F)ccc2O[C@@H]1CN(C)Cc1ccc(-c2ccccc2)cc1` was tested. Which cytotoxicity call did it give?
The cytotoxicity call was “inactive”.

How did the cytotoxicity call turn out when `C[C@H]1CN([C@@H](C)CO)C(=O)c2cc(NC(=O)Cc3ccccc3)ccc2O[C@H]1CN(C)S(=O)(=O)c1cccs1` was run?
The cytotoxicity call was “inactive”.

Which cytotoxicity call does the source give for `Cn1c(=O)c2c(nc3n2CC=NN3)n(C)c1=O` here?
Its cytotoxicity call is “inactive”.

For `CN(Cc1ccc(/C=C/C(=O)Nc2ccc(-c3cccs3)cc2N)cc1)CC12CC3CC(CC(C3)C1)C2`, which cytotoxicity call is on record?
Its cytotoxicity call is “inactive”.

How did the cytotoxicity call turn out when `CC12CC(OC1=O)C1(C)CCC3(C)C(=CCC4C5(C)CCC(O)C(C)(C)C5CCC43C)C1C2` (stereo not given) was run?
Its cytotoxicity call is “inactive”.

For `COc1ccc(NC(=O)N(C)C[C@@H]2Oc3ccc(NC(=O)C4CC4)cc3CC(=O)N([C@H](C)CO)C[C@H]2C)cc1`, which cytotoxicity call is on record?
Its cytotoxicity call is “inactive”.

How did the cytotoxicity call turn out when `C[C@@H]1CN([C@H](C)CO)C(=O)c2cc(NC(=O)C3CC3)ccc2O[C@@H]1CN(C)Cc1ccc2c(c1)OCO2` was run?
Its cytotoxicity call is “inactive”.

Which cytotoxicity call does the source give for `O=C(C[C@@H]1C[C@H]2c3cc(NC(=O)Cc4ccncc4)ccc3O[C@H]2[C@H](CO)O1)NCc1ccc2c(c1)OCO2` here?
Its cytotoxicity call is “inactive”.

`CC(C)C#Cc1ccc2c(c1)O[C@@H](CN(C)S(=O)(=O)c1cn(C)cn1)[C@H](C)CN([C@H](C)CO)S2(=O)=O` was tested. Which cytotoxicity call did it give?
Its cytotoxicity call is “inactive”.

For `Nc1nc(=O)c2ncn([C@@H]3O[C@H](CO)[C@@H](O)[C@H]3O)c2[nH]1`, which cytotoxicity call is on record?
The cytotoxicity call was “inactive”.

How did the cytotoxicity call turn out when `C[C@H]1CN([C@@H](C)CO)C(=O)c2cc(NS(=O)(=O)c3cn(C)cn3)ccc2O[C@@H]1CN(C)Cc1ccccc1` was run?
The cytotoxicity call was “inactive”.

How did the cytotoxicity call turn out when `C[C@H]1CN([C@@H](C)CO)C(=O)Cc2cc(NC(=O)C3CCCCC3)ccc2O[C@@H]1CN(C)Cc1ccc(C(F)(F)F)cc1` was run?
The cytotoxicity call was “active”.

Which cytotoxicity call does the source give for `CCCNC(=O)c1cc2c(c(-c3cccc(-c4cc5ccccc5o4)c3)n1)[C@H](CCO)N(C(=O)NC(C)C)C2` here?
The cytotoxicity call was “inactive”.

`C[C@@H]1CN([C@@H](C)CO)C(=O)c2cccc(NS(=O)(=O)c3cn(C)cn3)c2O[C@@H]1CN(C)S(=O)(=O)c1cccs1` was tested. Which cytotoxicity call did it give?
The cytotoxicity call was “inactive”.

For `C[C@@H]1CN([C@@H](C)CO)C(=O)c2cc(NC(=O)C3CC3)ccc2O[C@@H]1CN(C)S(=O)(=O)c1ccc(Cl)cc1`, which cytotoxicity call is on record?
Its cytotoxicity call is “inactive”.

How did the cytotoxicity call turn out when `O=C(C[C@H]1C=C[C@H](NS(=O)(=O)c2ccccc2)[C@@H](CO)O1)NCc1ccncn1` was run?
Its cytotoxicity call is “inactive”.

How did the cytotoxicity call turn out when `C=CCN1C(=O)[C@@]2(O[C@@H](CCO)[C@H]([Si](C)(C)c3ccc(OC)cc3)[C@H]2C)c2cc(N(C=O)c3ccccc3)ccc21` was run?
The cytotoxicity call was “active”.

With `Cc1ccc(S(=O)(=O)Nc2ccc3c(c2)CC(=O)N([C@@H](C)CO)C[C@@H](C)[C@H](CN(C)Cc2ccc(C(F)(F)F)cc2)O3)cc1` as the molecule, how does the cytotoxicity call read?
Its cytotoxicity call is “inactive”.

For `Cc1ccc(S(=O)(=O)Nc2ccc3c(c2)C(=O)N([C@H](C)CO)C[C@H](C)[C@@H](CN(C)S(=O)(=O)c2ccc(Cl)cc2)OCCCC[C@H](C)O3)cc1`, which cytotoxicity call is on record?
Its cytotoxicity call is “active”.

With `C[C@H](CO)N1C[C@H](C)[C@H](CN(C)Cc2ccccc2)OCCCC[C@H](C)Oc2ccc(NS(=O)(=O)c3ccc(Cl)cc3)cc2C1=O` as the molecule, how does the cytotoxicity call read?
The cytotoxicity call was “inactive”.

How did the cytotoxicity call turn out when `C[C@@H]1CCCCO[C@@H](CN(C)CC2CCCCC2)[C@H](C)CN([C@@H](C)CO)C(=O)c2cc(NS(=O)(=O)c3ccc(F)cc3)ccc2O1` was run?
Its cytotoxicity call is “active”.

For `Cc1noc(C)c1NC(=O)N(C)C[C@H]1OCCCC[C@@H](C)Oc2ccc(NC(=O)Nc3cccc4ccccc34)cc2C(=O)N([C@H](C)CO)C[C@@H]1C`, which cytotoxicity call is on record?
Its cytotoxicity call is “inactive”.

How did the cytotoxicity call turn out when `Cc1ccc(S(=O)(=O)Nc2ccc3c(c2)CC(=O)N([C@H](C)CO)C[C@H](C)[C@H](CN(C)S(=O)(=O)c2cccs2)O3)cc1` was run?
Its cytotoxicity call is “inactive”.

`COc1ccccc1-c1cccc(-c2nc(C(=O)N3CCCCC3)cc3c2[C@@H](CCO)N([S@](=O)C(C)(C)C)C3)c1` was tested. Which cytotoxicity call did it give?
The cytotoxicity call was “inactive”.

For `COc1ccc(NC(=O)N(C)C[C@@H]2OCCCC[C@H](C)Oc3ccc(NC(=O)c4ccccc4)cc3C(=O)N([C@H](C)CO)C[C@@H]2C)cc1`, which cytotoxicity call is on record?
The cytotoxicity call was “inactive”.

For `CCc1oc2ccccc2c1C(=O)c1cc(Br)c(O)c(Br)c1`, which cytotoxicity call is on record?
The cytotoxicity call was “active”.

`C[C@@H]1CCCCO[C@H](CN(C)Cc2ccc3c(c2)OCO3)[C@H](C)CN([C@H](C)CO)C(=O)c2cc(NC(=O)Nc3ccccc3)ccc2O1` was tested. Which cytotoxicity call did it give?
Its cytotoxicity call is “active”.

Which cytotoxicity call does the source give for `C[C@H]1CCCCO[C@H](CN(C)Cc2ccccc2)[C@@H](C)CN([C@@H](C)CO)C(=O)c2cc(NC(=O)c3ccncc3)ccc2O1` here?
Its cytotoxicity call is “inactive”.

`C[C@@H]1CCCCO[C@H](CN(C)C(=O)Nc2cccc3ccccc23)[C@@H](C)CN([C@@H](C)CO)C(=O)c2cc(NC(=O)Cc3ccccc3)ccc2O1` was tested. Which cytotoxicity call did it give?
Its cytotoxicity call is “inactive”.

`O=C1N(Cc2ccccc2)Cc2ccccc2C[C@]12N=C(c1ccc(OCCCO)cc1)O[C@@H]2c1ccccc1` was tested. Which cytotoxicity call did it give?
Its cytotoxicity call is “inactive”.

For `C[C@@H]1CCCCO[C@H](CN(C)Cc2ccccc2)[C@H](C)CN([C@H](C)CO)C(=O)c2cc(NS(=O)(=O)c3ccc(F)cc3)ccc2O1`, which cytotoxicity call is on record?
The cytotoxicity call was “inactive”.

Which cytotoxicity call does the source give for `Cc1noc(C)c1S(=O)(=O)Nc1ccc2c(c1)CC(=O)N([C@H](C)CO)C[C@@H](C)[C@@H](CN(C)C(=O)Nc1ccccc1)O2` here?
The cytotoxicity call was “inactive”.

Which cytotoxicity call does the source give for `O=C(C[C@@H]1CC[C@H]2[C@@H](COC[C@H](O)CN2Cc2cc(F)ccc2F)O1)N[C@H]1CCN(Cc2ccccc2)C1` here?
The cytotoxicity call was “inactive”.

For `C[C@@H]1CN([C@H](C)CO)C(=O)Cc2cc(NC(=O)Nc3ccc(C(F)(F)F)cc3)ccc2O[C@H]1CN(C)Cc1ccc(Cl)c(Cl)c1`, which cytotoxicity call is on record?
The cytotoxicity call was “inactive”.

For `C[C@@H]1CN([C@@H](C)CO)C(=O)c2cc(NC(=O)Nc3ccc4c(c3)OCO4)ccc2O[C@H]1CN(C)Cc1ccc(C(F)(F)F)cc1`, which cytotoxicity call is on record?
The cytotoxicity call was “inactive”.

How did the cytotoxicity call turn out when `Cc1ccccc1S(=O)(=O)N1C[C@@H](O)COC[C@@H]2O[C@H](CC(=O)N3CCC(Cc4ccccc4)CC3)CC[C@H]21` was run?
The cytotoxicity call was “inactive”.

Which cytotoxicity call does the source give for `C[C@H](CO)N1C[C@H](C)[C@@H](CN(C)Cc2ccc(-c3ccccc3)cc2)Oc2ccc(NS(=O)(=O)c3ccc(Cl)cc3)cc2CC1=O` here?
The cytotoxicity call was “inactive”.

With `C[C@@H]1CCCCO[C@@H](CN(C)Cc2ccc(C(F)(F)F)cc2)[C@H](C)CN([C@H](C)CO)C(=O)c2cc(NS(=O)(=O)c3ccccc3)ccc2O1` as the molecule, how does the cytotoxicity call read?
Its cytotoxicity call is “inactive”.

With `CC(C)NC(=O)N(C)C[C@@H]1Oc2ccc(NC(=O)C3CCCCC3)cc2CC(=O)N([C@@H](C)CO)C[C@@H]1C` as the molecule, how does the cytotoxicity call read?
The cytotoxicity call was “inactive”.
